RE007 growth inh – less growth of the S. pombe RE007 Vpr strain; 0.21% of 360,000 active; Potency, µM (highest dose often 92.2 µM), without a hit: top-dose activity change, negative = less growth, usual class: inhibitors; AID 651644; S. pombe RE007 Vpr strain, BacTiter-Glo ATP luminescence, 24 h; active = well fitted falling curve with a large enough effect; inconclusive = small, poorly fitted or top-dose-only effect; inactive = no such curve, though single readings can be large or run the other way; also: nearly all actives have a fitted effect of over 50% in size
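Fission yeast RE007 carrying one integrated HIV-1 vpr copy, seeded at OD 0.01 in PMG+AL medium with 23 nL pinned compound. Grown 24 h at 30 degrees; viability read by BacTiter-Glo luminescence after 5 min.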
Tb PYK inh – inhibitors of Trypanosoma brucei pyruvate kinase. Q57TT1. TbPYK enzyme, Kinase-Glo Plus ATP luminescence, 45 min. Potency, µM (highest dose often 76.8 µM), for the others: top-dose activity, negative = inhibition, most hits filed as inhibitors. 0.12% of 410,000 active. AID 624173; also: nearly all actives have a fitted effect of over 50% in size
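ADP (130 uM final) triggers the TbPYK reaction after compound addition; incubation is 45 min at room temperature. Kinase-Glo Plus is then added and luminescence imaged. Normalized data are fitted to concentration-effect curves.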
FMDV inh – blocks foot and mouth disease virus; FMDV antiviral cell-based qHTS; Potency, µM (series often up to 57.9 µM), for the others: at the highest dose activity change, negative = inhibition, hits mostly inhibitors; 1.2% of 410,000 active; calls by dose curve; tested in HEK293T cells; also: read-out not given here; nearly all actives have a fitted effect of over 45% in size
Sm TGR block – inhibitors of Schistosoma mansoni thioredoxin glutathione reductase; Potency, µM (top dose mostly 114 µM), for the others: at the top dose activity change, negative = inhibition, hits mostly inhibitors; 3% of 360,000 active; purified TGR, DTNB reduction, TNB absorbance 405 nm; AID 485364; also: nearly all actives have a fitted effect of over 60% in size
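First, TGR (20 nM dispensed) and NADPH were mixed with compound. Second, a 15 min room-temperature incubation followed. Third, further NADPH and then DTNB were added to start the reaction. Finally, TNB absorbance was monitored kinetically.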
Active calls of the source: *; ? = inconclusive; / = not tested or not shown; ! = not confirmed by another sample; [ ] = remark or other dose. Most compounds without a hit are left out; they make up all but 3.7% or so of the library. Unless noted, calls follow the shape of the dose curve; as a rule, active = well fitted curve in the direction sought with a large enough effect; inconclusive = small, poorly fitted or top-dose-only effect, or another doubt; inactive = no such curve, though single readings can be large; an effect the other way counts as inactive or inconclusive. % is scaled to controls: 0 for no effect and ±100 for the full control effect; potency is read from the fitted curve at half-maximal effect.

SMILES	RE007 growth inh	Tb PYK inh	FMDV inh	Sm TGR block
O=C(O)/C=C/C(=O)Nc1ccccc1C(=O)Nc1ccccc1	-3%	?	12%	35µM*
CN(C(=O)/C=C/c1ccc([N+](=O)[O-])s1)c1ccccc1	-26%	-5%	?	11µM*
CCSc1nc2ccccc2c(OCc2ccccc2Cl)c1C(=O)OC	/	1%	-7%	6%
CCC(O)c1nc2ccccc2n1CCOc1cc(C)cc(C)c1 (stereo not drawn)	/	6%	-29%	-1%
CCOC(=O)C1=C(C)NC(C)=C(C(=O)OCC)C1c1ccccc1C=CC(=O)OC(C)(C)C	/	-11%	/	/
COc1cc(-c2nnc(SCC(=O)Nc3ccc(F)c(Cl)c3)o2)cc(OC)c1OC	/	3%	-26%	-10%
CO[C@H]1[C@H](NC(=O)c2ccco2)c2ccccc2C12CCN(Cc1ccc3cccc(F)c3n1)CC2	/	/	-19%	/
CCN(CCO)c1ccc(NC(=S)Nc2cccc(S(=O)(=O)N(C)C)c2)cc1	-9%	-19%	-17%	40µM*
COc1ccc(CN2CCCC(n3cc(C(=O)NC4CCCC4)nn3)C2)c(O)c1 (stereo not drawn)	/	/	-20%	/
Cc1cccc(-n2ncc3c(N4CCCCCC4)ncnc32)c1	/	-4%	16µM*	11%
O=C(NCC(c1ccco1)S(=O)(=O)c1ccc(Cl)cc1)c1ccc(C(F)(F)F)cc1 (stereo not drawn)	/	-1%	?	0.89µM*
COc1ccc(-c2cc(C(F)(F)F)nc(S(=O)(=O)CCCC(=O)Nc3ccccc3C(F)(F)F)n2)cc1OC	/	8%	22µM*	?
Nc1ccc(Sc2ccc([N+](=O)[O-])cc2)cc1	19%	2%	-7%	5%
Nc1c(Cl)cnn(-c2ccccc2)c1=O	-13%	2%	3%	/
CCOC(=O)c1ccc(-[n+]2c(-c3ccccc3)cc(-c3ccccc3)cc2-c2ccccc2)cc1	-15%	10%	-20%	-2%
COC(=O)c1cn[nH]c1NC(=S)Nc1ccc(C)cc1Cl	-2%	-1%	?	-24%
CN(C)c1ccc(/C=C2\CCC/C(=C\c3ccccc3)C2=O)cc1	-17%	-6%	10%	-26%
COc1cc(CNc2cccc3[nH]c(C(F)(F)F)nc23)cc(OC)c1	1%	-25%	?	22µM*
COc1ccc(OCC(=O)N2CCN(c3cccc(Cl)c3)CC2)cc1	-27%	3%	0%	-27%
Cc1occc1-c1nnc(SCC(=O)N2CCCCC2)n1C	7%	1%	0%	-2%
CN(CCc1ccccn1)C(=O)c1nn2c(C(F)(F)F)cc(-c3ccco3)nc2c1Cl	15%	-2%	?	45µM*
CCn1c(CN2CCCCC2)nc2cc(NC(=O)c3ccc([N+](=O)[O-])cc3)ccc21	/	-4%	?	-4%
COCCn1nnnc1C(c1cccs1)N1CCN(c2nc3ccccc3s2)CC1 (stereo not drawn)	-1%	2%	?	11%
CN1C(=O)C(Cc2c[nH]c3ccccc23)C(=O)N(C)C1=O	/	/	/	14µM*
COc1ccc(N2C(=O)CC(n3cnc4ccccc43)C2=O)cc1 (stereo not drawn)	3%	-6%	-25%	-22%
SMILES	RE007 growth inh	Tb PYK inh	FMDV inh	Sm TGR block
COc1cccc(Oc2nnnn2-c2ccccc2)c1	-17%[3.69 µM]	/	61%	0%
CCOc1cccc(CNc2ccc(O)cc2)c1OCc1ccccc1Cl	?	?	?	45µM*!
COc1cccc(CNC(=O)c2cccn2-c2nnc(N3CCCC3)s2)c1	/	0%[15.4 µM]	1%	8%
CC(=O)CCc1oc2ccc(NC(C)=O)cc2c1-c1ccc(C)o1	4%	-14%	-22%	20µM*
O=C(O)c1cccc2c1C(=O)c1ccc(-c3ccc(F)cc3OCc3ccccc3)cc1S2(=O)=O	5%	1%	39%	32µM*
O=C1CC(N2CCN(c3ccc(F)cc3)CC2)C(=O)N1Cc1ccc(N2CCCC2=O)cc1 (stereo not drawn)	2%	4%	?	45µM*
COc1ccc(OC)c(N2C(=O)c3cccnc3C2=O)c1	5%	3%	-3%	-1%
CCc1ccc(NC(=O)CCn2cnc3ccccc3c2=O)cc1	/	1%	14%	-3%
CC1=CC(=O)c2c(O)cccc2C1=O	/	/	8.9µM*	/
CCOC(=O)c1ccc(N2C(=O)c3n[nH]c(-c4ccco4)c3C2c2ccc([N+](=O)[O-])cc2)cc1 (stereo not drawn)	17%	3%	?	-1%
COCCNC(=O)c1ccc(CS(=O)(=O)c2ccc(C)cc2)o1	-11%	4%	-22%	35µM*

High-throughput results deposited in PubChem by National Center for Advancing Translational Sciences (NCATS).
